Laboratory results taken from PubChem BioAssay (NCI).
This is part of a sample that, as a whole, favours compounds with a hit. Of some 83,000 tested, about 20% had one in any assay.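 The endpoint reported here, percent growth, reads 100 for growth as untreated, 0 for no net growth and -100 for all cells dead.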 A number with no mark means an inactive call. Activity calls are given as the source filed them. The calls were made as follows: active = growth percent below 10; inactive = the rest.

Experiments:
Test in all cases: NCI-60 one-dose screen, 48 h (100 = growth as untreated, 0 = no growth, -100 = all killed)
[1] = tested on: NCI-H23 lung; details: 10 µM unless noted
[2] = tested on: NCI-H226 lung; details: 10 µM unless noted
[3] = tested on: NCI-H322M lung; details: 10 µM unless noted
[4] = tested on: HOP-62 NSCLC; details: 10 µM unless noted
[5] = tested on: NCI-H460 lung; details: 10 µM unless noted
[6] = tested on: HOP-92 NSCLC; details: 10 µM unless noted
[7] = tested on: NCI-H522 lung; details: 10 µM unless noted
[8] = tested on: A549/ATCC NSCLC; details: 10 µM unless noted
[9] = tested on: 786-0 renal; details: 10 µM unless noted
[10] = tested on: COLO 205 colon; details: 10 µM unless noted
[11] = tested on: DU-145 prostate; details: 10 µM unless noted
[12] = tested on: K-562 leukemia; details: 10 µM unless noted
[13] = tested on: MALME-3M melanoma; details: 10 µM unless noted
[14] = tested on: MDA-MB-231 breast; details: 10 µM unless noted
[15] = tested on: RXF 393 renal; details: 10 µM unless noted
[16] = tested on: SF-268 CNS; details: 10 µM unless noted
[17] = tested on: SF-295 CNS; details: 10 µM unless noted
[18] = tested on: SF-539 CNS; details: 10 µM unless noted
[19] = tested on: UACC-257 melanoma; details: 10 µM
[20] = tested on: M14 melanoma; details: 10 µM unless noted

SMILES | growth [1] | growth [2] | growth [3] | growth [4] | growth [5] | growth [6] | growth [7] | growth [8] | growth [9] | growth [10] | growth [11] | growth [12] | growth [13] | growth [14] | growth [15] | growth [16] | growth [17] | growth [18] | growth [19] | growth [20]
COC1=CC(c2ccc[nH]2)=N/C1=C\c1[nH]c(C)c(C(=O)CCCCC(=O)Nc2ccccc2)c1C | 34.4% | 44.1% | 87.3% | 80.7% | -38.8% (active) | -71.4% (active) | -45.3% (active) | -21.4% (active) | 93.5% | 67.1% | 6.29% (active) | 62.4% | 87.7% | -10.1% (active) | -63.9% (active) | 44.1% | -2.61% (active) | 78.6% | 74.4% | 13.1%
CCNC(=O)CCCCC(=O)c1c(C)[nH]c(/C=C2\N=C(c3ccc[nH]3)C=C2OC)c1C | 35% | 65.7% | 37.9% | 42.7% | -65.1% (active) | -71.6% (active) | -91.7% (active) | 9.45% (active) | -51.9% (active) | 1.23% (active) | 2.48% (active) | 51.5% | 51.6% | 0.721% (active) | -48% (active) | 27.2% | -22.1% (active) | 54.8% | 54.6% | 5.27% (active)
COc1cccc(/C=C/C(=O)c2sc(Nc3ccc(O)cc3)nc2C)c1 | 92.3% | 107% | 93.5% | 107% | 105% | 107% | 24.9% | 88.2% | 80.2% | 115% | 94.9% | 79.1% | 95% | 105% | 84.6% | 61.2% | 104% | 74.5% | 85% | 95.4%
CC(C)(C)c1ccc(S(=O)(=O)Oc2ccc3c4c(c(=O)oc3c2)CCCCC4)cc1 | 43% | 56.7% | 85.9% | 85.2% | 43.2% | 3.94% (active) | -14.1% (active) | 59.3% | 60.8% | 37.4% | 77.4% | 38.5% | 44% | 80.2% | 48.1% | 61.1% | 2.71% (active) | 42.7% | 48.9% | 39.4%
c1cc(-c2ccc3c(c2)OCO3)n2nccc2n1 | 104% | 83% | 99.3% | 108% | 101% | 83.9% | 89.7% | 99.2% | 101% | 113% | 106% | 102% | 104% | 106% | 96.4% | 104% | 99.9% | 89.1% | 103% | 109%
O=C1c2ccccc2C(=O)c2c1oc1oc3c(c(=O)c21)c(=O)n(-c1ccccc1)c1ccccc31 | 38.2% | 86.3% | 63.5% | 36.1% | 33.6% | 80% | 19.4% | 37.7% | 97.9% | 92.7% | 94.4% | 26.8% | 42% | 97.3% | -14.1% (active) | 34.3% | 18.4% | -5.45% (active) | 101% | 44.7%
N#Cc1ncc(-c2ccc(F)c(F)c2F)c(NC2CCCCCC2)n1 | 88.1% | 93.8% | 85.7% | 82.3% | 98.9% | 65.1% | 72% | 89.3% | 87.1% | 99.8% | 95.8% | 76.8% | 131% | 67% | 77.5% | 66.6% | 97.8% | 93.7% | 81.5% | 97.8%
COc1cccc(-c2nc3sccn3c2-c2ccnc(NCCNS(=O)(=O)c3ccccc3)n2)c1 | 65.8% | 43.1% | 81.7% | 114% | 62.4% | 62.6% | 49.5% | 64.8% | 56.7% | 34.1% | 65.8% | 36.9% | 66.6% | 63.5% | 64.2% | 62.7% | 63.6% | 79.9% | 81.4% | 35.8%
O=C(CNC1CCCCC1)Nc1ccc(-c2nc3ccccc3s2)cc1 | 76.2% | 80.3% | 91.7% | 85.2% | 91.3% | 48.8% | 95.5% | 88% | 70.6% | 95.4% | 89.3% | 49.5% | 105% | 46.2% | 68.5% | 78.4% | 85.9% | 87.5% | 105% | 89.4%
COc1cc2c3c(c(=O)oc2cc1OS(=O)(=O)c1ccc(C(F)(F)F)cc1)CCCCC3 | 76.8% | 77.8% | 84.9% | 64% | 89.9% | 56.8% | 71.6% | 75.4% | 72.2% | 93.1% | 82.4% | 97.3% | 72.1% | 68.6% | 30.1% | 93.4% | 81.9% | 64.9% | 95.6% | 83.7%
CCCCC[C@@H]1Cc2cc(O)c(C(=O)O)c3c2[C@H](C[C@@]2(CCCO2)O3)O1 | 103% | 110% | 121% | 93.6% | 121% | 4.89% (active) | 89.7% | 105% | 103% | 112% | 111% | 58.1% | 121% | 101% | 73.4% | 116% | 101% | 103% |  | 103%
N#CC1=C(N)n2nc(-c3ccncc3)nc2NC1c1cccc2ccccc12 (stereo not drawn) | 90.4% | 78.3% | 106% | 88.2% | 100% | 40.4% | 75.2% | 92.4% | 88% | 106% | 93.3% | 80.9% | 82% | 77.6% | 87.4% | 94.5% | 90.5% | 88.2% |  | 90.1%
Cc1ccc(Oc2nc3ccccc3cc2-c2nnc(Cn3c(COc4ccccc4)nc4ccccc43)o2)cc1 | 66.5% | 64.9% | 92.3% | 49.8% | 94.1% | 14.2% | 70.2% | 81.3% | 62.7% | 84.6% | 63.5% | -3.18% (active) | 72.5% | 47.7% | 60.3% | 20.6% | 92% | 63.3% | 94.6% | 45.5%
COc1cc(-c2cc(/C=C3\CCCCC3=O)[nH]n2)cc(OC)c1OC | 95.5% | 94.6% | 95.3% | 99.3% | 104% | 86.4% | 76.9% | 95.1% | 98.1% | 108% | 95.4% | 79.4% | 101% | 94.6% | 96.1% | 96.8% | 96.4% | 103% | 95% | 101%
COc1cc(Cn2c(-c3nonc3N)nc3ccccc32)ccc1C | 25.1% | 50.3% | 58.8% | 30.5% | 11% | 39.8% | -20% (active) | 24.2% | 40.3% | -9.7% (active) | 13.8% | 10.4% | 80.7% | 22.3% | -8.35% (active) | 40.3% | 26% | -32.8% (active) | 65.2% | 14%
